From PubChem BioAssay AID1159580 (chemical genetic matrix, 2015)
Among all 5,500 compounds or so, about 2,000 (36%) were called active. Roughly 18% stayed inconclusive and do not appear here. Rule as the data show it: active = normalized growth mostly below about 0.91 (no sharp cut-off); inconclusive = no clear call, values can overlap the other calls; inactive = mostly above about 0.92. The list shows a part of the results.

Test: chemical genetic growth profiling, strain panel (AID 1159580);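 also: tested at 20 µM; growth read once vehicle control cultures reached saturation at 30 °C; 1 = growth at the plate median or of vehicle wells; lower values mean less growth of the strain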
Conditions: growth OD

Measured: normalized growth

CC1=C(C(=O)O)N2C(=O)[C@@H](NC(=O)[C@H](N)C3=CCC=CC3)C2SC1 (some centres not stated)
inactive: S. cerevisiae deletion strains, locus YJR066W, strain TOR1, stronger effect = lower value 0.974 | S. cerevisiae deletion strains, locus YKL009W, strain mrt4, stronger effect = lower value 1 | S. cerevisiae deletion strains, locus YKL068W, stronger effect = lower value 0.979 | S. cerevisiae deletion strains, locus YKL085W, strain MDH1 (second series), stronger effect = lower value 0.978 | S. cerevisiae deletion strains, locus YKL085W, strain MDH1, stronger effect = lower value 0.978 | S. cerevisiae deletion strains, locus YKL160W, strain elf1, stronger effect = lower value 1 | S. cerevisiae deletion strains, locus YKR001C, strain vps1, stronger effect = lower value 0.994 | S. cerevisiae deletion strains, locus YKR026C, strain gcn3, stronger effect = lower value 1.02 | S. cerevisiae deletion strains, locus YKR091W, strain srl3, stronger effect = lower value 1.01 | S. cerevisiae deletion strains, locus YLL001W, strain dnm1, stronger effect = lower value 0.998 | S. cerevisiae deletion strains, locus YLL026W, stronger effect = lower value 1.02 | S. cerevisiae deletion strains, locus YLL041C, strain sdh2, stronger effect = lower value 1.02 | S. cerevisiae deletion strains, locus YLR027C, strain aat2, stronger effect = lower value 1.02 | S. cerevisiae deletion strains, locus YLR039C, strain RIC1, stronger effect = lower value 0.983 | S. cerevisiae deletion strains, locus YLR058C, strain SHM2, stronger effect = lower value 0.974 | S. cerevisiae deletion strains, locus YLR102C, strain apc9, stronger effect = lower value 1 | S. cerevisiae deletion strains, locus YLR113W, strain HOG1, stronger effect = lower value 0.968 | S. cerevisiae deletion strains, locus YLR221C, strain rsa3, stronger effect = lower value 1.02 | S. cerevisiae deletion strains, locus YLR258W, strain gsy2, stronger effect = lower value 1.03 | S. cerevisiae deletion strains, locus YLR262C, strain YPT6 (second series), stronger effect = lower value 1.04 | S. cerevisiae deletion strains, locus YLR262C, strain YPT6, stronger effect = lower value 0.924 | S. cerevisiae deletion strains, locus YLR268W, strain sec22, stronger effect = lower value 1 | S. cerevisiae deletion strains, locus YLR320W, strain mms22, stronger effect = lower value 1.01 | S. cerevisiae deletion strains, locus YLR330W, strain CHS5, stronger effect = lower value 0.986 | S. cerevisiae deletion strains, locus YLR342W, strain FKS1 (second series), stronger effect = lower value 1.03 | S. cerevisiae deletion strains, locus YLR342W, strain FKS1, stronger effect = lower value 1.01 | S. cerevisiae deletion strains, locus YLR357W, strain rsc2, stronger effect = lower value 1.04 | S. cerevisiae deletion strains, locus YLR370C, strain arc18, stronger effect = lower value 1.03 | S. cerevisiae deletion strains, locus YLR371W, strain rom2, stronger effect = lower value 0.999 | S. cerevisiae deletion strains, locus YLR384C, strain iki3, stronger effect = lower value 1.02 | S. cerevisiae deletion strains, locus YLR418C, strain cdc73, stronger effect = lower value 1.01 | S. cerevisiae deletion strains, locus YML016C, strain PPZ1, stronger effect = lower value 0.986 | S. cerevisiae deletion strains, locus YML032C, strain rad52, stronger effect = lower value 0.995 | S. cerevisiae deletion strains, locus YML120C, strain ndi1, stronger effect = lower value 1.02 | S. cerevisiae deletion strains, locus YML124C, strain tub3, stronger effect = lower value 0.995 | S. cerevisiae deletion strains, locus YMR058W, strain fet3, stronger effect = lower value 1.02 | S. cerevisiae deletion strains, locus YMR078C, strain ctf18, stronger effect = lower value 0.994 | S. cerevisiae deletion strains, locus YMR125W, strain sto1, stronger effect = lower value 0.996 | S. cerevisiae deletion strains, locus YMR129W, stronger effect = lower value 1.02 | S. cerevisiae deletion strains, locus YMR205C, strain PFK2, stronger effect = lower value 1.04 | S. cerevisiae deletion strains, locus YMR223W, strain ubp8, stronger effect = lower value 1.01 | S. cerevisiae deletion strains, locus YMR231W, strain pep5, stronger effect = lower value 1 | S. cerevisiae deletion strains, locus YMR263W, strain SAP30, stronger effect = lower value 1 | S. cerevisiae deletion strains, locus YMR307W, strain GAS1, stronger effect = lower value 0.933 | S. cerevisiae deletion strains, locus YNL067W, strain RPL9B, stronger effect = lower value 1.02 | S. cerevisiae deletion strains, locus YNL071W, strain lat1, stronger effect = lower value 1.02 | S. cerevisiae deletion strains, locus YNL153C, strain GIM3, stronger effect = lower value 1.02 | S. cerevisiae deletion strains, locus YNL183C, strain NPR1, stronger effect = lower value 0.933 | S. cerevisiae deletion strains, locus YNL209W, strain ssb2, stronger effect = lower value 1.03 | S. cerevisiae deletion strains, locus YNL233W, strain BNI4, stronger effect = lower value 1.03 | S. cerevisiae deletion strains, locus YNL248C, strain rpa49, stronger effect = lower value 1.05 | S. cerevisiae deletion strains, locus YNL250W, strain rad50, stronger effect = lower value 1 | S. cerevisiae deletion strains, locus YNL271C, strain bni1, stronger effect = lower value 1 | S. cerevisiae deletion strains, locus YNL298W, strain CLA4, stronger effect = lower value 0.999 | S. cerevisiae deletion strains, locus YNL307C, strain MCK1, stronger effect = lower value 0.995 | S. cerevisiae deletion strains, locus YNL322C, strain KRE1 (second series), stronger effect = lower value 1.01 | S. cerevisiae deletion strains, locus YNR049C, strain mso1, stronger effect = lower value 1.02 | S. cerevisiae deletion strains, locus YNR052C, strain pop2, stronger effect = lower value 0.996 | S. cerevisiae deletion strains, locus YOL012C, strain htz1 0.951 | S. cerevisiae deletion strains, locus YOL147C, strain pex11, stronger effect = lower value 0.997 | S. cerevisiae deletion strains, locus YOR001W, strain rrp6, stronger effect = lower value 1.02 | S. cerevisiae deletion strains, locus YOR061W, strain CKA2, stronger effect = lower value 0.968 | S. cerevisiae deletion strains, locus YOR069W, strain VPS5, stronger effect = lower value 0.976 | S. cerevisiae deletion strains, locus YOR070C, strain gyp1, stronger effect = lower value 1.02 | S. cerevisiae deletion strains, locus YOR080W, strain dia2, stronger effect = lower value 1.03 | S. cerevisiae deletion strains, locus YOR083W, strain WHI5, stronger effect = lower value 0.993 | S. cerevisiae deletion strains, locus YOR106W, strain vam3, stronger effect = lower value 1.04 | S. cerevisiae deletion strains, locus YOR136W, strain idh2, stronger effect = lower value 0.984 | S. cerevisiae deletion strains, locus YOR144C, strain elg1, stronger effect = lower value 0.995 | S. cerevisiae deletion strains, locus YOR184W, strain ser1, stronger effect = lower value 0.992 | S. cerevisiae deletion strains, locus YOR231W, strain MKK1, stronger effect = lower value 0.979 | S. cerevisiae deletion strains, locus YOR265W, strain rbl2, stronger effect = lower value 1.02 | S. cerevisiae deletion strains, locus YOR270C, strain vph1, stronger effect = lower value 1.07 | S. cerevisiae deletion strains, locus YOR290C, strain snf2, stronger effect = lower value 1.02 | S. cerevisiae deletion strains, locus YOR316C, strain cot1, stronger effect = lower value 0.991 | S. cerevisiae deletion strains, locus YPL051W, strain arl3, stronger effect = lower value 1.01 | S. cerevisiae deletion strains, locus YPL078C, strain atp4, stronger effect = lower value 1.02 | S. cerevisiae deletion strains, locus YPL106C, strain sse1, stronger effect = lower value 1.03 | S. cerevisiae deletion strains, locus YPL240C, strain hsp82, stronger effect = lower value 1.01 | S. cerevisiae deletion strains, locus YPL241C, strain CIN2, stronger effect = lower value 0.989 | S. cerevisiae deletion strains, locus YPL256C, strain CLN2, stronger effect = lower value 0.956 | S. cerevisiae deletion strains, locus YPR119W, strain clb2, stronger effect = lower value 0.995 | S. cerevisiae deletion strains, locus YPR141C, strain kar3, stronger effect = lower value 0.988 | S. cerevisiae deletion strains, locus YPR163C, strain tif3, stronger effect = lower value 0.995 | S. cerevisiae deletion strains, locus YPR167C, strain met16, stronger effect = lower value 0.998 | S. cerevisiae deletion strains, strain wtn01, stronger effect = lower value 1.04 | S. cerevisiae strains, strain wild type, stronger effect = lower value 0.985
